A3A deaminase: APOBEC3A ssDNA deaminase inhibitors, primary screen, selectivity assay for APOBEC3G inhibitor project, biochemical, FAM/TAMRA oligo cleavage fluorescence; DNA dC->dU-editing enzyme APOBEC-3A (Homo sapiens), P31941; recombinant A3A, FAM/TAMRA ssDNA deamination fluorescence; inhibition, % at 20 µM; hit rate 0.41% among 330,000; AID 493011, 2011;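 active means at least 40% inhibition at 20 µM here, with at most 30% in a related deaminase screen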;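 further: plate controls were A3A with DMSO for no effect and wells lacking A3A enzyme for full effect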
CendR NRP1 mod: modulators of CendR peptide binding to NRP-1, primary screen, biochemical, fluorescence polarization, uHTS; inhibition, % at 25 µM; hit rate 0.85% among 360,000; Neuropilin-1 (Homo sapiens), O14786; FAM-RPARPAR peptide binding to NRP-1;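 active means inhibition or corrected inhibition above about 18%, plus a signal ratio from 0.5 to 1.5, limit read from the data, passing the limit was not always enough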
Target sequence (O14786 whole entry, looked up): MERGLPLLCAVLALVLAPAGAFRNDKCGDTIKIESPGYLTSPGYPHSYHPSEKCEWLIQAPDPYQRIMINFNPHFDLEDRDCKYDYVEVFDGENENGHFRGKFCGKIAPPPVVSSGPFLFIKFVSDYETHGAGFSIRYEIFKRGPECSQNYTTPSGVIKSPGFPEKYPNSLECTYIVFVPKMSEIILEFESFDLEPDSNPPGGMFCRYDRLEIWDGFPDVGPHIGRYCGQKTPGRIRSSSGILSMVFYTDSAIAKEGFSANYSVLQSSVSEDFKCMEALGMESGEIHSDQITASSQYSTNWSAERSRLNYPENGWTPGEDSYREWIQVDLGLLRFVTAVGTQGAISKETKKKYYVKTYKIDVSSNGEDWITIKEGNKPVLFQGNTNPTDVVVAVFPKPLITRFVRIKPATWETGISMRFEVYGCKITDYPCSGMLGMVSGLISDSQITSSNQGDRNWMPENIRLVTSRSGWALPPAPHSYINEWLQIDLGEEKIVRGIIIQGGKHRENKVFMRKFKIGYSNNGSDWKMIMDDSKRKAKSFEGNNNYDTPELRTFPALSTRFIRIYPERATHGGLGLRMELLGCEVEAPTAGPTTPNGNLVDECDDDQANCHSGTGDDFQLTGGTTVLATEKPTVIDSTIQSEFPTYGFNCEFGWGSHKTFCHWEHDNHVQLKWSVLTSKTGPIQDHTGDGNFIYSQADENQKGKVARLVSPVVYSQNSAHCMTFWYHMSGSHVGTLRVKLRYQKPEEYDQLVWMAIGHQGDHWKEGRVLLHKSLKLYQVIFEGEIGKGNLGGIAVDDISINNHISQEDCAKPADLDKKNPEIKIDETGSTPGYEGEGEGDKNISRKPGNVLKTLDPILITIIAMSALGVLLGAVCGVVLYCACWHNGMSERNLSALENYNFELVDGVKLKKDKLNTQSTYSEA
CR mimetic SO: reduction of superoxide in aged yeast, primary screen, HTS | S. cerevisiae aged cells, superoxide DHE fluorescence; hits give low values | superoxide response (% of plate mean), % at 10 µM | hit rate 0.18% among 330,000 | AID 2690, 2010;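 active means superoxide response under a set limit, about three screen SD below normal, cut at about 65% in these data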;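 further: yeast aged for seven days with compound at 30 °C before DHE staining; 100% = average MFI of all compound-treated wells on the plate with controls excluded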
A3G deaminase: APOBEC3G DNA deaminase inhibitors, primary screen, biochemical, fluorescence, single-stranded DNA substrate, uHTS; DNA dC->dU-editing enzyme APOBEC-3G (Homo sapiens), Q9HC16; recombinant A3G, ssDNA deamination FAM/TAMRA fluorescence; hit rate 0.28% among 330,000; AID 493012, 2011; inhibition, % at 20 µM;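 active means inhibition of at least 40% at 20 µM, with no more than 30% in the related APOBEC3A deaminase screen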;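 further: plate controls were DMSO wells with A3G for no effect and wells lacking A3G enzyme for full effect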
ALR H2O2 inh: inhibitors of human ALR sulfhydryl oxidase, primary screen, biochemical, H2O2 detection, HRP-luminol luminescence, single point. FAD-linked sulfhydryl oxidase ALR (Homo sapiens), P55789. purified ALR, DTT oxidation. inhibition, % (concentration not given with the values). hit rate 3.8% among 290,000. AID 485317, 2010;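 active means mean replicate inhibition above about 79%, with every replicate also reaching it, limit read from the data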
PfM18AAP inh: PfM18AAP inhibitors, malaria aminopeptidase, primary screen, biochemical, QFRET, recombinant enzyme. M18 aspartyl aminopeptidase (Plasmodium falciparum 3D7). H-Glu-NHMec fluorogenic cleavage. hit rate 1.2% among 290,000. AID 1822, 2009. inhibition, % at 7.35 µM;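 active means inhibition above the campaign mean inhibition over all tested compounds plus 3 SD, cut at about 28% in these data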;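 further: 0% = plate median of test compound wells and 100% = 2 mM ZnCl2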
Starred values were filed as active, the others as inactive; ? = inconclusive; · = no result given. This is a sample that favours compounds with a hit; in the whole collection about 5.2% have one here.

SMILES	A3A deaminase	CendR NRP1 mod	CR mimetic SO	A3G deaminase	ALR H2O2 inh	PfM18AAP inh
CCOC(=O)Cc1cnc(NC(=O)CSc2nc(C)c(CC)c(=O)[nH]2)s1	0.7	-1.5	100.9	-2.8	99.1*	7.2
CCCNC(=O)NC(=O)CSc1nnc(-c2ccncc2)n1CC	0.5	-1.3	96.3	-6.5	-8.7	-4.8
CCOc1cc(/C=N/n2cnnc2)ccc1OCC(=O)Nc1ccccc1OC	0.0	20.0*	90.2	-8.8	-14.7	0.6
COc1ccc2cc(Br)ccc2c1CC(=O)N1CCCC1	4.0	-22.0	107.7	-0.5	-7.4	3.6
Cc1ccc(S(=O)(=O)N2CCOCC2)cc1C(=O)NC1CCCCCC1	-3.6	5.9	97.5	-5.8	-15.5	-2.9
O=C(Cn1cc(C(F)(F)F)cc(Cl)c1=O)Nc1cc(S(=O)(=O)N2CCOCC2)ccc1Cl	-2.0	22.5*	91.0	-2.2	0.9	4.4
Cc1n[nH]c(=O)nc1NCc1ccco1	2.6	25.4*	95.6	6.6	0.6	1.1
Cc1csc(NC(=O)CSc2nc(C)nc3c2c(=O)n(C)c(=O)n3C)n1	-2.7	10.3	101.0	-1.9	98.4*	·
CCn1ncc(C2=NOC(C(=O)Nc3cccc(C(C)=O)c3)C2)c1C (stereo not drawn)	3.1	4.1	103.4	-6.4	97.4*	0.2
CCn1c(-c2c(Cl)c(C)nn2C)n[nH]c1=S	-1.3	10.9	94.8	20.2	49.0	31.6*
CN(CCNC(=O)C1CCN(S(=O)(=O)c2cnc[nH]2)CC1)Cc1ccccc1	0.6	-5.3	99.2	-3.0	14.0	-6.4
Cc1ccc(C(=O)Nc2cc([N+](=O)[O-])ccc2C)cc1	-4.4	0.3	102.0	-8.9	-1.2	-5.8
COc1ccc(/C=N/OC(=O)Nc2ccc(Cl)cc2)c(OC)c1	1.1	-4.0	98.0	1.9	-1.3	1.5
Cc1ccc(S(=O)(=O)N(c2ccc(Br)cc2)C2C=CS(=O)(=O)C2)cc1 (stereo not drawn)	4.3	6.7	91.5	-2.3	-3.6	-6.0
Cc1cc(-c2n[nH]c(=S)n2/N=C/c2ccc(Br)s2)n[nH]1	-4.1	-2.2	121.0	39.9	96.7*	6.7
CCc1nnc(SCc2ccc(C(=O)OC)o2)n1N	2.1	38.2*	95.9	-4.4	97.4*	3.5
CCN(C(=O)COc1ccc(C(C)=O)cc1)c1cccc2ccccc12	-0.3	36.0*	112.6	-5.9	-1.0	·
O=S(=O)(Nc1ccc(N2CCCCC2)cc1)c1cccc2cccnc12	-2.9	14.6	89.4	-4.0	98.0*	9.5
Cc1ccc(NCc2ccccc2O)cc1	-2.0	-4.0	109.1	-5.5	?	4.4
Cn1c(SCC(=O)NC(C)(C)C)nc(O)cc1=O	-0.8	-7.1	111.0	-4.9	1.1	9.6
CC(C)(C)C1CCN2CCCC(c3ccccc3)(C1)C2=O (stereo not drawn)	·	5.9	·	·	·	·
CCc1nnc(NC(=O)CSc2ncc(-c3ccccc3)[nH]2)s1	5.0	-0.9	96.6	4.7	99.2*	4.1
O=C(Cn1nnc(-c2ccc(F)cc2)n1)OCC(=O)c1ccccc1	-0.2	1.1	100.9	-5.6	13.9	8.3
COC(=O)c1ccc2nc(-c3ccc(F)cc3)c(Cc3ccsc3)n2c1	·	-9.1	·	·	·	·
O=C(NC1CC1)C1CCN(C2CCN(C(=O)c3ccc(C(F)(F)F)cc3)CC2)CC1	2.9	0.5	97.0	8.7	-1.0	-1.3
SMILES	A3A deaminase	CendR NRP1 mod	CR mimetic SO	A3G deaminase	ALR H2O2 inh	PfM18AAP inh
Oc1ccc(-c2cnc3ccccc3n2)cc1	-3.8	0.0	81.0	-8.9	98.5*	·
COc1ccc(CCNC(=O)c2ccc(Cl)c(S(=O)(=O)N(C)c3ccccc3)c2)cc1	-2.8	23.0*	89.6	-8.0	0.2	-2.2
COCCNC(=O)CN(c1ccc(C)cc1)S(=O)(=O)c1ccccc1	-2.9	2.5	93.3	-7.6	-3.1	-1.1
O=C(NCc1ccco1)c1ccccc1NS(=O)(=O)c1ccc(Cl)s1	0.4	-16.8	114.9	-1.1	95.0*	2.4
O=C(CCn1c(=O)oc2cc(Cl)ccc21)Nc1ccc(O)cc1	-2.7	3.8	104.5	-6.0	97.6*	1.4
CC(=O)N1NC(=Nc2ccccc2)SC1(C)C	-3.9	2.0	97.6	-6.0	98.5*	2.1
CCNC(=O)/C=C/c1ccccc1[N+](=O)[O-]	0.3	9.7	111.5	-5.2	-5.9	-2.5
COC(=O)[C@]1(C)N[C@H](CN(C)C(=O)Nc2ccccc2)[C@@H]2C(=O)N(C)C(=O)[C@@H]21	-1.7	7.2	102.1	-4.6	·	·
Cc1cc(C)c2c(=O)n(-c3ccccc3)[nH]c2n1	-3.2	8.7	94.3	-3.4	98.5*	3.4
COc1ccc(/C(O)=C(\C#N)c2nc3ccccc3n2C)cc1OC	5.4	-2.9	103.6	2.5	-6.4	-4.7
CCc1cccc(NC(=S)Nc2ccc(CN3CCOCC3)cc2)c1	1.8	13.2	75.1	-3.1	7.5	5.1
COc1ccc(NC(=O)CSc2nnc(-c3ccccc3C)n2N)cc1	-3.0	-8.2	83.0	-3.8	99.3*	15.9
O=C(COC(=O)/C=C/c1ccccc1)NCCc1ccc(F)cc1	-3.2	6.3	111.3	-11.3	1.9	·
Cc1cccc(N2CCN(C(=O)c3ccncc3)CC2C)c1 (stereo not drawn)	1.2	16.7	100.6	-2.5	98.3*	-0.1
COc1cc(CNc2ccc(N3CCOCC3)cc2)ccc1OCC(=O)NC(C)(C)C	-2.0	12.5	95.2	-5.8	99.3*	5.0
Cc1ccc(Nc2cc(C)nc3ncnn23)cc1	-4.7	-6.9	110.4	-1.4	-4.6	-4.9
O=c1cc(CO)oc(C(Nc2ccccn2)c2ccccc2Cl)c1O (stereo not drawn)	-1.7	25.8*	80.0	-15.5	·	-2.2
O=C1c2ccc(-c3ccc(F)cc3OCc3ccccc3)cc2S(=O)(=O)c2cccc(C(=O)N3CCN(c4ncc(Br)cn4)CC3)c21	-1.8	3.2	100.1	-8.1	0.3	·
